# Measurements taken from PubChem BioAssay AID1671190 (National Center for Advancing Translational Sciences (NCATS), 2021).
# The whole screen tested about 580,000 compounds, of which about 6,100 (1.1%) were called active. A call without a number means that no potency is given here. Inconclusive results (about 15%) are left out. The call rests on the fitted dose curve; in most records, active means well fitted inhibition curve with a large enough effect; inconclusive means small, poorly fitted or top-dose-only effect, or another doubt; inactive means no such curve, though single readings can be large or run the other way. This excerpt belongs to a sample that is enriched for actives.
# Biological target: Polyunsaturated fatty acid lipoxygenase ALOX12 (Homo sapiens) (UniProt P18054)
# Sequence (P18054 whole entry, looked up): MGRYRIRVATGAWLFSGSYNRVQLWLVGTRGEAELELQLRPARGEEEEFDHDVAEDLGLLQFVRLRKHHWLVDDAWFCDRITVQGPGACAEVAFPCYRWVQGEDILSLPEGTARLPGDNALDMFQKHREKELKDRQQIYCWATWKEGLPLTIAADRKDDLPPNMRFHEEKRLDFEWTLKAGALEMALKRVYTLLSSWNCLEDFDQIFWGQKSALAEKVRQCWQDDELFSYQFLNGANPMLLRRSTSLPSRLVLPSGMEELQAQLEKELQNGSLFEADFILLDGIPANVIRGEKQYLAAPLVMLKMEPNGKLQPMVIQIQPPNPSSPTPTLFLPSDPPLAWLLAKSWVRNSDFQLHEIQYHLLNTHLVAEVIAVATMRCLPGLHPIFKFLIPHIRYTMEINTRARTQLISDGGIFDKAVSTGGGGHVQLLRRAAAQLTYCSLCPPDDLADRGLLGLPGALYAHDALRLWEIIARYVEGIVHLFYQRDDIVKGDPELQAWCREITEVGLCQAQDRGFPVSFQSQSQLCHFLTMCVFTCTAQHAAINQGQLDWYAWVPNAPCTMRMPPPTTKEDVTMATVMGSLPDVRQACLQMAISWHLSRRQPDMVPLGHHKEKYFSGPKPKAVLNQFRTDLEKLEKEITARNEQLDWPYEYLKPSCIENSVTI
# Experiment: Primary qHTS assay for inhibitors of human arachidonate 12S-lipoxygenase (ALOX12): Round 2
# Settings: purified 12hLO, xylenol orange hydroperoxide absorbance; series mostly up to 108 µM
# Outline: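 Purified human 12hLO at 150 nM in 25 mM Hepes, 0.01% Triton X-100, pH 7.0, preincubated 15 min at room temperature with compound. Reaction started with 40 uM arachidonic acid, 30 min at room temperature. Hydroperoxide measured by Fe-xylenol orange, 573/405 nm absorbance ratio.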
# Potency means the concentration at half of the fitted maximal effect.
Structure (SMILES),Potency,"activity change, negative = inhibition"
CSc1nc(-c2cccs2)cc(C(F)(F)F)n1,inactive,–
Cc1cnc(CNc2nc(-c3cccnc3)nc3ccccc23)cn1,inactive,–
Cc1cc(C(F)(F)F)nn1Cc1nc2c3c4c(sc3ncn2n1)CCC4,inactive,–
O=C(CN1c2ccccc2S(=O)(=O)c2ccccc21)Nc1cccc(C(F)(F)F)c1,inactive,–
O=C(c1cccc(F)c1)N1CCC(O)(c2cccnc2)CC1,inactive,–
C/C(=N\NC(=O)Cc1ccccc1[N+](=O)[O-])c1cccnc1,inactive,–
O=C(O)c1ccc(S(=O)(=O)Nc2cc(F)ccc2OCC(F)(F)F)cc1,inactive,–
COc1ccc(-n2c(-c3ccc(OC)c(OC)c3)n[nH]c2=S)cc1,17.8 µM (active),–
Cc1ccc2nc(COc3cccc(NC(=O)c4cccc(Cl)c4)c3)cc(=O)n2c1,inactive,–
Cc1cc(C(C)(C)C)ccc1OC(=O)c1ccc(C#N)cc1,inactive,–
CC(NC(=O)Cn1nc(C(N)=O)c2ccccc2c1=O)c1ccccc1 (stereo unspecified),35.5 µM (active),–
COc1ccccc1-c1cnc(Nc2ccncc2)c2c1CCO2,inactive,–
C=CCn1c(N2CCC(C(N)=O)CC2)nc2c1c(=O)[nH]c(=O)n2C,inactive,–
Cc1ccc(C(=O)N2CCC3(CC2)NC(=O)N(Cc2ccc(F)cc2)C3=O)cc1,inactive,–
COc1ccc2nc(N3CCCC(O)C3)c(C#N)cc2c1 (stereo unspecified),50.1 µM (active),–
C/C(=N/NC(=O)c1ccc(Br)o1)c1ccc(C)o1,inactive,–
C/C(=N\NC(=S)NCc1ccccc1)c1ccc(Cl)cc1,31.6 µM (active),–
FC(F)(F)c1ccccc1-c1nc(-n2ccnc2)c2ccccc2n1,15.8 µM (active),–
CCC1(C)COC(c2ccc(OC)c(OC)c2)OC1 (stereo unspecified),inactive,–
COc1ccc2[nH]cc(CCNC(=O)CNc3nc(Cl)nc4nc[nH]c34)c2c1,inactive,–
NCCC(=O)Nc1ccccn1,inactive,–
Cc1ccccc1Nc1nc(C(=O)NCCCN2CCOCC2)cs1,inactive,–

Structure (SMILES),Potency,"activity change, negative = inhibition"
COc1cccc(CN2CCC(C(=O)NC(c3ccc4c(c3)OCO4)c3ccccn3)CC2)c1 (stereo unspecified),inactive,–
COc1cc(C(=O)Nc2ccc(C)cc2)nc2ccc(Cl)cc12,inactive,–
Cc1ccc(NC(=O)CCC(=O)c2ccc(Br)cc2)cc1,inactive,–
NC(=O)[C@@H](Cc1ccccc1)NC(=O)C1=C[C@@H](NS(=O)(=O)c2cccc(C(F)(F)F)c2)[C@@H](O)[C@H](O)C1,inactive,–
CCn1nc(C)c(CNC(=O)Nc2cc(Cl)ccc2OC)c1C,inactive,–
O=C(NC1CCNC1)C1CCN(c2nc(-c3ccccc3)nc3c2CCC3)CC1 (stereo unspecified),inactive,–
Cc1ccc(C)c(NC(=O)N2CCCC2c2ccco2)c1 (stereo unspecified),inactive,–
CCCCNC(=O)C(C#N)c1nc2ccccc2nc1N1CCN(C(=O)OCC)CC1 (stereo unspecified),inactive,–
CCCOc1cccc(-c2cc(C(=O)OC)c3ccccc3n2)c1,inactive,–
Cn1nnnc1SCCNCc1ccc(Cl)c(Cl)c1,inactive,–
CC(=O)N(c1ccc2oc(=O)sc2c1)S(=O)(=O)c1ccc(C)cc1,8.91 µM (active),–
Cc1ccc(N(CC(=O)Nc2cc(C)cc(C)c2)S(=O)(=O)c2cccc3nonc23)cc1,inactive,–
CCCNC(=O)C(C)OC(=O)c1cc(=O)[nH]c2ccccc12 (stereo unspecified),inactive,–
CN(CC(=O)Nc1ccc2c(c1)OC1(CCCCC1)O2)Cc1cccs1,inactive,–
Cc1cccc(-c2nc(SCc3ccc(Br)cc3)n3[nH]c(=O)cc3n2)c1,inactive,–
O=C(Cc1ccc(Cl)cc1)NCc1nnc2ccc(-c3ccc(F)cc3)nn12,inactive,–
Cc1cccc(CN2CCN(C3CN(Cc4cn(Cc5ccccc5F)nn4)S(=O)(=O)C3)CC2)c1 (stereo unspecified),inactive,–
COC(=O)c1ccc(OC)cc1OCc1ccccc1C#N,inactive,–
Cc1onc(-c2ccc(F)cc2F)c1C(=O)Nc1cccc(C(F)(F)F)c1,inactive,–
CCCc1nc(C#N)c(N2CCN(c3ccccc3)CC2)o1,inactive,–
CN(CCOc1ccccc1)C(=O)c1cc(-c2ccco2)nc2ccccc12,31.6 µM (active),–
O=C(CNCc1cccs1)Nc1cc(S(=O)(=O)N2CCCC2)ccc1Cl,inactive,–

Structure (SMILES),Potency,"activity change, negative = inhibition"
COc1cccc(C2CC(=O)Nc3nc(N)sc32)c1OCc1ccccc1 (stereo unspecified),7.94 µM (active),–
COc1ccc(OCCSC(C)C(N)=O)cc1 (stereo unspecified),inactive,–
CC1CCCCN1C(C)CNC(=S)Nc1ccc(F)cc1F (stereo unspecified),inactive,–
COc1cc(C2C(C(=O)c3sc(C)nc3C)=C(O)C(=O)N2CCN(C)C)cc(OC)c1OC (stereo unspecified),inactive,–
O=C(O)C(c1ccccc1)N1C(=O)/C(=C\c2ccc(-c3cccc(Cl)c3)o2)SC1=S (stereo unspecified),2 µM (active),–
Cc1ccc(C)c(N2CCN(c3ccc4cc(S(=O)(=O)N5CCC(C)CC5)ccc4n3)CC2)c1,50.1 µM (active),–
COc1ccc(C(=O)NC[C@@H]2C=C(C)[C@H](Cc3nnc(-c4cncn4C)o3)C[C@H]2C(C)C)cc1,inactive,–
CC(C)Cn1cncc1CNC(=O)c1ccc2nc(-c3ccc(F)cc3)cn2c1,inactive,–
COc1ccc(OCc2n[nH]c(=S)n2N)cc1,15.8 µM (active),–
Cc1nc2sc(C(=O)OCC(=O)Nc3cccc(C(F)(F)F)c3)c(C)c2c(=O)[nH]1,inactive,–
CCOC(=O)N1CCN(C(=O)c2ccc3c(=O)n(CCc4ccc(OC)c(OC)c4)c(=O)[nH]c3c2)CC1,inactive,–
CCCc1noc(-c2ccn3c(CNC(=O)c4ccc(N(C)C)cc4)nnc3c2)n1,44.7 µM (active),–
Cc1ccccc1C(=O)NCCN=C1NS(=O)(=O)c2ccccc21,inactive,–
CNC(=O)C(C)(C)N1CCC[C@H]1C(=O)N(C)Cc1ccccc1,–,-3.65% [at 176 µM] (inactive)
O=C(Nc1ccccc1Br)c1nc2ccccc2nc1N1CCOCC1,inactive,–
N#Cc1c(-c2ccc(F)cc2)cc(C2CC2)nc1SCC(=O)c1cccs1,inactive,–
O=C(O)c1ccc(Nc2nc(-c3ccc4ccccc4c3)cs2)cc1O,31.6 µM (active),–
Cc1ccc(C(=O)N2CCC(c3nn(-c4ccccc4)c(=O)[nH]3)CC2)cc1,inactive,–
CCOC(=O)C1(C(F)(F)F)N=C(c2ccc(OC)cc2)OC(N(C)C)=N1 (stereo unspecified),inactive,–
COc1ccc(C(=O)c2sc(Nc3cccc(F)c3)nc2N)cc1,inactive,–
CC(C)c1ccc(S(=O)(=O)N2CCN(C(=O)c3ccc(N4CCCC4)c([N+](=O)[O-])c3)CC2)cc1,inactive,–
CC(C)=CCc1ccc(O)c(=O)cc1C(C)C,25.1 µM (active),–
